A selection: hits, their analogues and other compounds. The true share with any hit is near 2.4%.
D2 PAM-1 = positive allosteric modulators of human D2 dopamine receptor | P14416 | DiscoveRx D2 beta-arrestin cells, luminescence, 90 min; 100% = 57 uM dopamine signal | potentiation, % (test concentration not listed) | 0.23% of 360,000 active; in the data active = potentiation above about 50%
Target sequence (P14416 whole entry, looked up): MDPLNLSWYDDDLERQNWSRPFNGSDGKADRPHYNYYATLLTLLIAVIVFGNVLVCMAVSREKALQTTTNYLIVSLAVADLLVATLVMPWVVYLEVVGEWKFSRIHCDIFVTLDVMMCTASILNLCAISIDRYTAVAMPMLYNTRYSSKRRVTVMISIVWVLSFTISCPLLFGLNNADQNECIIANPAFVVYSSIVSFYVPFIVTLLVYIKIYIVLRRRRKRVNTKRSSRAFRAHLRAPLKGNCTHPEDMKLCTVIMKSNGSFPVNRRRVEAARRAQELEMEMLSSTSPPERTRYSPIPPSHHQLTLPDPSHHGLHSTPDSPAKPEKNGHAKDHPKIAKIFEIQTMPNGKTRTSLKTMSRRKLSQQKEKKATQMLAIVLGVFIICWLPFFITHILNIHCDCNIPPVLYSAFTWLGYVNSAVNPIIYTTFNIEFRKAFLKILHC
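PathHunter beta-arrestin assay in DiscoveRx D2 cells. Compounds were added with an EC20 of dopamine (50 nM final) for 90 min at 37 deg C. Luminescence was read 1 h after detection reagent, with 57 uM dopamine as the EC100 control.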
D2 antag = D2 dopamine receptor (human) antagonism; P14416; HEK293 TREx D2 cells, calcium flux, dopamine EC80; inhibition, % at 10 µM; 2% of 340,000 active; in the data active = inhibition above about 30%; inactive = below that, where a call was filed; also: 0% is about no effect
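Antagonism is scored as inhibition of an EC80 dopamine-evoked calcium signal in a force-coupled, tetracycline-inducible HEK293 T-REx D2 line, with compound present 180 s before agonist.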
D2 PAM-2 = positively modulates the human D2 dopamine receptor allosterically; HEK293 T-REx D2, calcium flux, EC20 dopamine potentiation; 0.34% of 340,000 active; P14416; AID 485347; potentiation, % at 10 µM;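 active = potentiation over 3 SD above the plate norm, cut at about 30% in these data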; also: 0% is about no effect
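Potentiation of an EC20 dopamine calcium response is measured in a force-coupled, tetracycline-inducible Hek293 Trex D2 line. Compound-only kinetic reads over 180 s flag agonists before dopamine addition.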
D2 ag-1 = agonists of human D2 dopamine receptor (beta-arrestin); 0.084% of 360,000 active; P14416; activation, % (test concentration not listed); AID 624465; DiscoveRx PathHunter D2 beta-arrestin, luminescence, 90 min; 100% = 57 uM dopamine signal; in the data active = activation above about 40%
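Agonist mode: compounds alone added to overnight-plated D2 PathHunter cells for 90 min at 37 C, with 57 uM final dopamine (EC100) defining full response. Beta-arrestin recruitment detected by chemiluminescent reagent, read after 1 h at ambient temperature.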
D2 ag-2 = activates the human D2 dopamine receptor; HEK293 T-REx D2 cells, calcium flux agonist mode; P14416; 0.53% of 340,000 active; AID 485358; activation, % at 2 µM;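 active = activation over 3 SD above normal in the single-dose calcium agonist read, cut at about 30% in these data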; also: 0% is about no effect
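Agonism is scored from calcium flux in a force-coupled, inducible HEK293 cell line expressing D2, read kinetically for 180 s after compound addition against dopamine controls.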
Numbers without * were called inactive; ? = inconclusive; nt = no result given.

SMILES	D2 PAM-1	D2 antag	D2 PAM-2	D2 ag-1	D2 ag-2
CCOc1ccc(N(CC(=O)NCCOc2ccc(C)cc2)S(=O)(=O)c2ccccc2)cc1	-10	-9	0	-4	1
CCc1ccc(-c2nc(CN3CCCC(C(=O)N4CCN(c5cc(Cl)ccc5C)CC4)C3)c(C)o2)cc1 (stereo unspecified)	nt	nt	2	nt	0
COCCn1c(C)cc(O)c(C(c2ccccc2)N2CCN(c3ccccc3)CC2)c1=O (stereo unspecified)	nt	nt	-4	nt	25
CC(C)OC(=O)CSc1nnc2c3ccccc3n(C)c2n1	-1	37*	7	-3	-1
Cc1cc(Cl)ccc1OCCCC(=O)NCCCn1ccnc1	-8	36*	0	-4	2
COc1ccc(C(=O)Nc2nnc(Cc3ccc(OC)c(OC)c3)s2)c(OC)c1	1	-2	1	5	0
COc1ccc(C(CC(=O)Nc2ccc(OC)c(OC)c2)N2Cc3ccccc3C2=O)cc1 (stereo unspecified)	nt	nt	11	nt	nt
CCOC(=O)c1ccc(NC(=O)CCn2c(=O)c3cccn3c3cccnc32)cc1	nt	nt	2	nt	2
COc1cc(OC)cc(C(=O)Nc2ccc3nc(N4CCC(C)CC4)cc(C)c3c2)c1	nt	nt	10	nt	0
COc1ccc(N(C(=O)c2ccc(OC)c(OC)c2)S(=O)(=O)c2ccc(Cl)cc2)cc1	nt	nt	0	nt	1
CCCC(=O)NC1CC(=O)N(c2ccc3c(c2)OCCO3)C1 (stereo unspecified)	nt	nt	-11	nt	nt
CCOC(=O)c1cc(S(=O)(=O)N2CCN(c3ccc(C(C)=O)cc3)CC2)[nH]n1	nt	nt	-3	nt	2
Cn1c(COc2ccccc2)nnc1SCc1cc(=O)[nH]c2ccccc12	1	39*	2	1	1
Fc1cccc(CN2CCC(Cc3ccccc3)CC2)c1	-66	56*	1	1	-4
CCOc1cc2[nH]c(=O)n(CCC(=O)NCCc3ccc(OC)c(OC)c3)c(=O)c2cc1OCC	7	-3	35*	-1	0
CCOC(=O)Cn1nc(Cc2ccccc2)c2ccccc2c1=O	-7	13	43*	-6	0
COc1ccc(C(C(=O)NCC2CCCO2)N(C(=O)CNC(=O)c2ccco2)c2ccc(C)c(C)c2)cc1OC (stereo unspecified)	-6	12	-10	-3	0
O=c1c2ccccc2nc2n1CC/C2=C/N1CCN(c2cccc(C(F)(F)F)c2)CC1	-19	48*	-12	1	0
COc1ccc(N2CCN(C(=O)c3cc(S(=O)(=O)N4CCCCCC4)ccc3OC)CC2)cc1	-21	40*	-9	-2	0
O=c1oc2ccccc2cc1-c1nc2c(s1)CCc1ccccc1-2	?	9	-10	11	-1
Clc1cccc(-n2ncc3c(NCCCN4CCOCC4)ncnc32)c1	nt	nt	-6	nt	-1
COc1ccc(/C=C/C(=O)c2ccc(Cl)s2)cc1O	2	37*	-3	-5	1
COc1ccccc1CCNS(=O)(=O)c1cn(C)c(=O)n(C)c1=O	-8	-13	-5	-7	0
Cc1c(Cl)c(C(=O)Nc2nc3ccccc3n2CCN2CCCCC2)nn1C	nt	-15	35*	nt	-1
COc1cc(C2c3c(-c4ccccc4)n[nH]c3C(=O)N2c2ccccc2)ccc1O (stereo unspecified)	52*	-5	25	3	0
SMILES	D2 PAM-1	D2 antag	D2 PAM-2	D2 ag-1	D2 ag-2
CCc1nn(CC(=O)N(C)Cc2ccccc2)c(=O)c2cc3sccc3n12	nt	nt	4	nt	0
Cc1ccc(Nc2c3c(nc4nncn24)CCC3)cc1C	nt	nt	9	nt	0
COc1ccc2cc3cc(C(=O)NCCN4CCN(c5ccccc5F)CC4)oc3nc2c1	-38	38*	-19	5	15
CCc1cc(=O)oc2cc(OCC(=O)NCCCn3ccnc3)ccc12	-10	37*	3	6	0
COc1ccccc1OCC(=O)Nc1ccc2c(c1)OCO2	-7	32*	0	-8	0
CCN1CCC(N(Cc2cccc(OC)c2)C(=O)Nc2cccc(C)c2C)CC1	nt	nt	2	nt	1
COc1ccc(-c2nnc(SCC(=O)Nc3cc(C)on3)o2)cc1	-2	36*	15	-6	2

Assay outcomes (PubChem)
